Bioassay records from PubChem BioAssay.
This is a sample that favours compounds with a hit; in the whole collection about 2.6% have one here.
Mcl1-Bid inh: Mcl-1/Bid binding inhibitors, primary screen, biochemical, TR-FRET, 1536-well; inhibition, % at 21.7 µM; 0.97% of 220,000 active; AID 1021, 2008; TR-FRET Mcl-1/Bid-Dy647 peptide binding;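 active = compounds that cut the binding signal by more than half at the single screening dose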;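 note: His-tagged Mcl-1 with europium anti-His antibody binding Bid BH3 peptide; 0% = Mcl-1 plus peptide wells and 100% = peptide-only wells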
Mcl1-Noxa inh: Mcl-1/Noxa binding inhibitors, primary screen, biochemical, TR-FRET, 1536-well. Induced myeloid leukemia cell differentiation protein Mcl-1 (Homo sapiens), Q07820. TR-FRET Mcl-1/Noxa peptide binding, 2 h. inhibition, % at 21.7 µM. 1.5% of 220,000 active;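 active = compounds that cut the protein-peptide binding signal by more than 50% relative to plate controls in a single-dose test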;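 note: His-tagged Mcl-1 with rhodamine Noxa BH3 peptide and terbium anti-His antibody; 0% = Mcl-1 plus Noxa peptide wells and 100% = peptide-only wells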
MCL1-BIM inh: inhibitors of MCL1 binding to BIM-BH3, primary screen, biochemical, fluorescence polarization; 0.68% of 320,000 active; GST-MCL1 / FITC-Bim-BH3 fluorescence polarization; AID 2057, 2009; inhibition, % at 10.9 µM; Induced myeloid leukemia cell differentiation protein Mcl-1 (Homo sapiens), Q07820;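 active = inhibition above the mean inhibition of all tested compounds plus 3 SD, set per campaign, cut at about 40% in these data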;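 note: 0% = DMSO wells and 100% = unlabeled Bim-BH3 peptide control; higher means more loss of mP so more displacement of Bim peptide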
Mcl-1 Bim block: inhibitors of Bim peptide binding to Mcl-1, primary screen, biochemical, bead-based flow cytometry, multiplex. Induced myeloid leukemia cell differentiation protein Mcl-1 (Homo sapiens), Q07820. Bim peptide-Mcl-1 binding. inhibition, % at 10 µM. 0.1% of 190,000 active; in the data active = inhibition above about 40%;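 note: 0% = no compound tracer wells and 100% = peptide blocker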
14-3-3 Bad inh: inhibitors of 14-3-3 zeta/Bad binding, primary screen, biochemical, TR-FRET, bovine 14-3-3 zeta. TR-FRET 14-3-3zeta/Dy647-pBad peptide displacement, 1 h. inhibition, % at 21.7 µM. 0.71% of 220,000 active. AID 781, 2007;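 active = inhibition above about 70%, limit read from the data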;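 note: 0% = full 14-3-3 plus peptide FRET controls and 100% = background without 14-3-3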
eIF4E 4G PPI: eIF4E–eIF4G protein interaction inhibitors, primary screen, biochemical, uHTS, TR-FRET, eIF4GI fragment | Eukaryotic translation initiation factor 4E (Mus musculus) + Eukaryotic translation … | TR-FRET eIF4E-eIF4GI(517-606) binding, 2 h | inhibition, % at 21.7 µM | 0.37% of 220,000 active;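 active = inhibition above about 30%, limit read from the data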;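 note: 0% = full FRET control wells and 100% = background wells lacking eIF4GI fragment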
The depositor's hits bear a star; . = not tested or not shown.

SMILES	Mcl1-Bid inh	Mcl1-Noxa inh	MCL1-BIM inh	Mcl-1 Bim block	14-3-3 Bad inh	eIF4E 4G PPI
COc1cc2ccccc2cc1C(=O)OCc1nc2ccsc2c(=O)[nH]1	.	.	5.5	.	.	.
O=C(N/N=C/c1ccncc1)c1ccc(-n2cccc2)cc1	-10.6	59.3*	11.1	-2.0	-13.1	4.4
CN(Cc1ccc(OC(F)F)cc1)C(=O)c1ccc2nccnc2c1	7.0	-5.3	7.4	-3.0	-1.4	7.8
CCCOc1ccccc1C(=O)N(Cc1cccc(Br)c1)C1CCS(=O)(=O)C1 (configuration not stated)	.	.	-2.9	.	.	.
O=C1NC(=S)S/C1=C\C=C\c1ccc([N+](=O)[O-])o1	20.9	103.0*	.	.	87.0*	20.3
CCOC(=O)c1sc(SCC(=O)Nc2ccc(N(C)C)cc2)nc1N	-41.3	72.5*	16.6	-1.0	19.4	6.1
N=C1/C(=C\c2coc3ccccc3c2=O)C(=O)N=C2SC(c3ccncc3)=NN12	-159.4	61.1*	-38.2	.	35.2	12.3
Cc1[nH]c2c(C)cccc2c1CC(=O)O	-40.1	6.9	-7.2	-1.0	86.2*	-5.0
C(#CCN1CCOCC1)COC(c1ccccc1)c1ccccc1	20.2	30.9	8.6	-7.0	72.2*	4.3
CCOC(=O)CC(=O)Nc1ccn[nH]1	-1.1	54.8*	-6.8	.	-6.2	4.0
Cc1[nH]c(=O)[nH]c(=O)c1NC(=O)c1sc2nc3c(C)cccc3cc2c1N	-58.6	36.0	13.9	-5.0	1.1	5.3
O=C(CN1CCN(c2ccccn2)CC1)N1c2ccccc2CCc2ccccc21	55.0*	22.5	8.0	-3.0	48.5	4.8
Cc1nc(-c2ccc(S(=O)(=O)Nc3ccc(Br)cc3F)cc2)co1	.	.	-1.8	.	.	.
CC(C)=C1C(=O)NN(c2cccc(Cl)c2)C1=O	-38.2	19.3	-14.2	-7.0	-25.8	-3.2
O=C(Nc1cccc(O)c1)C1CC(c2ccc(Cl)cc2)=NO1 (configuration not stated)	.	.	-4.5	.	.	.
CC(C)c1nnc2c(N(C)S(=O)(=O)c3ccccc3)nc3ccccc3n12	.	.	-6.5	.	.	.
Cc1cc(C)c2c(N)c3cccc(C)c3nc2n1	-11.5	31.3	-2.5	0.0	13.7	2.8
N=C1S/C(=C\c2ccco2)C(=O)N1c1ccc2c(c1)OCO2	38.8	83.8*	20.5	4.0	29.3	13.3
COc1ccc([C@H]2CC(=O)C=C(c3cccc4c3Oc3ccccc3S4)C2)cc1OC	.	.	-3.4	.	.	.
CSc1ccccc1NC(=O)c1noc2c1CCC2	-34.0	66.2*	33.5	-2.0	-8.2	7.5
COc1ccc(CCn2c(-c3ccc(OC)cc3)nc3c(c(=O)c4ccccc4n3C)c2=O)cc1	-10.4	-59.9	-6.1	.	5.8	-3.3
O=C1NN(c2ccccc2)C(=O)/C1=C/c1ccc(Sc2cccc3ccccc23)o1	-40.6	50.6*	12.9	-3.0	-5.4	5.3
Fc1cccc(Nc2nc(-c3ccncc3)nc3ccccc23)c1	29.7	26.0	-1.8	47.0*	18.8	-4.0
Cc1ccc(C(=O)n2nnc3ccccc32)cc1	.	.	2.6	.	.	.
CCOc1cccc(C(=O)Nc2ccc(N(CC)CC)cc2)c1	-29.8	64.8*	6.4	0.0	5.9	0.3
Cc1cc(NS(=O)(=O)c2ccc(NC(NC(=O)C(C(F)(F)F)C(F)(F)F)(C(F)(F)F)C(F)(F)F)cc2)no1	70.7*	40.1	.	1.0	48.1	21.3
Cc1cc(C(=O)O)c(C)n1-c1ccccc1	-11.9	-7.3	1.4	-2.0	-10.1	-10.1
COC(=O)Cn1c(=NC(=O)c2nc3ccccc3s2)sc2cc(S(C)(=O)=O)ccc21	-12.6	-29.7	2.5	-21.0	-11.5	-0.6
O=C(CN1C(=O)c2ccccc2C1=O)N1CCCCC1	99.2*	19.9	1.1	-2.0	7.3	5.2
